The list is not random: actives were taken first. Their share in the collection is about 7.9%.
KB-V1 MDR tox = kills drug-selected multidrug resistant KB-V1 cells | KB-V1 MDR cells viability, CellTiter-Glo, 72 h | Potency, µM (highest dose often 46.1 µM), usual class: cytotoxic | 400,000 compounds, 3.4% hits | AID 1347076; note: % is set by controls: 0 for no effect and ±100 for the full control effect; nearly all actives have a fitted effect of over 60% in size
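Drug-selected KB-V1 cells, grown in DMEM lacking phenol red with 10% FBS, receive compound titrations; after three days at 37 degrees C, surviving cell ATP is quantified by CellTiter-Glo luminescence and responses normalized and curve-fitted.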
MCF10A rerep = DNA re-replication induction in MCF 10a cells; MCF 10A DNA re-replication, Hoechst nuclear intensity, 48 h; 350,000 compounds, 2.9% hits; Potency, µM (doses to about 46.1 µM), for the others: top-dose activity, positive = re-replication, hits mostly activators; note: % of control where 0% means no effect; nearly all actives have a fitted effect of over 50% in size
HT1080 IDH1KD tx = HT-1080 IDH1 knockdown cell toxicity (counter line) | HT-1080 IDH1 knockdown viability, ATP luminescence, 48 h | Potency, µM (series often up to 46.1 µM), for the others: top-dose activity, negative = toxicity, actives largely listed as cytotoxic | 360,000 compounds, 2% hits;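 note: 0% = DMSO wells and -100% = cell-free medium wells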
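% activity derives from luminescence (CellTiter-Glo), normalised to DMSO and no-cell wells. HT-1080-IDH1KD cells, 750/well, had 48 h compound exposure at 37 °C.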
SW480 rerep = inducers of DNA re-replication in SW480 colon cancer cells | SW480 DNA re-replication, Hoechst DNA content imaging, 48 h | Potency, µM (top dose mostly 46.1 µM), for inactives: at the highest dose re-replication activation, usual class: activators | 340,000 compounds, 1.8% hits; note: % of control where 0% means no effect; nearly all actives have a fitted effect of over 55% in size
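DNA re-replication was detected as more nuclei of elevated Hoechst intensity after 48 hr exposure to compound (23 nL pinned per well of 250 cells).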
KB-3-1 cytotox = kills parental KB-3-1 adenocarcinoma cells. KB-3-1 viability, CellTiter-Glo ATP luminescence, 72 h. Potency, µM (titrated, usually from 46.1 µM), actives largely listed as cytotoxic. 400,000 compounds, 1.4% hits; note: % is set by controls: 0 for no effect and ±100 for the full control effect; nearly all actives have a fitted effect of over 60% in size
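Here the drug-naive KB-3-1 line serves as comparator for MDR sub-line selectivity; cells received compound titrations, 72 h at 37 °C, then CellTiter-Glo readout.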
HT1080-NT tox = kills 2HG-producing HT-1080-NT fibrosarcoma cells; HT-1080-NT fibrosarcoma viability, CellTiter-Glo ATP luminescence, 48 h; AID 686970; Potency, µM (highest dose often 46.1 µM), for the others: at the highest dose activity, negative = less viability, usual class: cytotoxic; 360,000 compounds, 1.6% hits;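 note: NT is the 2HG producing partner of a matched IDH1 knockdown line; 0% = DMSO-treated cells and -100% = media-only wells without cells; nearly all actives have a fitted effect of over 55% in size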
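Toxicity toward the 2HG-producing NT line was scored as %Activity, normalised to DMSO and no-cell wells, from CellTiter-Glo luminescence after 48 hours' treatment.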
Starred values were filed as active, the others as inactive. Calls come from the whole dose curve; as a rule, active = well fitted curve in the direction sought with a large enough effect; inconclusive = small, poorly fitted or top-dose-only effect, or another doubt; inactive = no such curve, though single readings can be large; an effect the other way counts as inactive or inconclusive. Potency is the fitted concentration of half-maximal effect.

`O=C(NCCN1CCOCC1)c1cc(Sc2ccc(F)cc2F)nc2ccccc12` gave KB-V1 MDR tox inactive, MCF10A rerep 2%, HT1080 IDH1KD tx -21%, SW480 rerep -3%, KB-3-1 cytotox inactive and HT1080-NT tox -7%.
For CCOC(=O)/C(C#N)=N/Nc1ccc(S(=O)(=O)N2CCc3ccccc32)cc1 the results were KB-V1 MDR tox inactive, MCF10A rerep inconclusive, HT1080 IDH1KD tx -25%, SW480 rerep 3%, KB-3-1 cytotox inconclusive and HT1080-NT tox inconclusive.
For CCCn1c(C2CCCN2c2nc(-c3ccc(C)cc3)cs2)nc2ccccc21 (stereo not given) the results were KB-V1 MDR tox inconclusive, MCF10A rerep inconclusive, HT1080 IDH1KD tx inconclusive, SW480 rerep inconclusive, KB-3-1 cytotox 18µM* and HT1080-NT tox inconclusive.
For O=C(NNC(=O)c1cccc2ccccc12)c1ccccc1O the results were KB-V1 MDR tox inactive, MCF10A rerep -41%, HT1080 IDH1KD tx inconclusive, SW480 rerep 7.3µM*, KB-3-1 cytotox inconclusive and HT1080-NT tox -11%.
`CCCCCc1c(-c2ccc(Br)cc2)ncn1CCc1ccccc1OC` gave KB-V1 MDR tox 16µM*, HT1080 IDH1KD tx 21µM*, KB-3-1 cytotox inconclusive and HT1080-NT tox 16µM*.
`CCOc1ccc(S(=O)(=O)N2CCN(c3ccccc3F)CC2)c2cccnc12` gave KB-V1 MDR tox inconclusive, MCF10A rerep 16%, HT1080 IDH1KD tx -11%, SW480 rerep 16µM*, KB-3-1 cytotox inactive and HT1080-NT tox -2%.
For Cc1ccc2oc(-c3cccc(NC(=S)NC(=O)/C=C/c4ccco4)c3)nc2c1 the results were KB-V1 MDR tox inconclusive, MCF10A rerep 9.2µM*, HT1080 IDH1KD tx inconclusive, SW480 rerep inconclusive, KB-3-1 cytotox inconclusive and HT1080-NT tox inconclusive.
`CCCCCn1c(=O)[nH]c2cc(C(=O)N3CCN(c4cccc(C(F)(F)F)c4)CC3)ccc2c1=O` gave KB-V1 MDR tox inactive and KB-3-1 cytotox inactive.
CCC(C)NC(=O)c1ccc(COc2ccccc2Cl)cc1 (stereo not given) was read as KB-V1 MDR tox 21µM*, MCF10A rerep 3%, HT1080 IDH1KD tx -26%, SW480 rerep 2%, KB-3-1 cytotox inactive and HT1080-NT tox -10%.
For COc1ccccc1C(=O)NC1(C(F)(F)F)C(=O)Nc2c1c(=O)[nH]c(=O)n2-c1ccc(F)cc1 (stereo not given) the results were KB-V1 MDR tox inactive and KB-3-1 cytotox inactive.
C/C(=N\NC(=O)c1n[nH]c2c1CCC2)c1cccs1 was read as KB-V1 MDR tox inactive, MCF10A rerep -5%, HT1080 IDH1KD tx 17%, SW480 rerep inconclusive, KB-3-1 cytotox inactive and HT1080-NT tox 16%.
For COc1ccc(OC)c(C2CC(=O)Oc3c2c(=O)n(C)c2ccccc32)c1 (stereo not given) the results were KB-V1 MDR tox inactive and KB-3-1 cytotox inactive.
Screening CCCC(=O)N(Cc1cc(=O)[nH]c2ccccc12)c1ccc(OC)cc1 returned KB-V1 MDR tox inactive, MCF10A rerep 6%, HT1080 IDH1KD tx -13%, SW480 rerep -6%, KB-3-1 cytotox inactive and HT1080-NT tox -2%.
Screening O=c1oc2c(O)cccc2cc1-c1nc2ccccc2[nH]1 returned KB-V1 MDR tox inactive, MCF10A rerep inconclusive, HT1080 IDH1KD tx -9%, SW480 rerep 3.3µM*, KB-3-1 cytotox 21µM* and HT1080-NT tox -4%.
Cc1cc(Cl)n2nc(C)c(-c3ccc(Cl)cc3)c2n1 was read as KB-V1 MDR tox inactive, MCF10A rerep 16µM*, HT1080 IDH1KD tx 18µM*, SW480 rerep inconclusive, KB-3-1 cytotox inactive and HT1080-NT tox inconclusive.
`O=C(Nc1ccc(N2CCCCCC2)cc1)c1ccc[nH]1` gave KB-V1 MDR tox inactive, MCF10A rerep -2%, HT1080 IDH1KD tx 0%, SW480 rerep -4%, KB-3-1 cytotox inactive and HT1080-NT tox -6%.
Screening O=C(COC(=O)Cc1ccc(F)cc1)NCc1ccco1 returned KB-V1 MDR tox inactive, MCF10A rerep 3%, HT1080 IDH1KD tx 8%, SW480 rerep 12µM*, KB-3-1 cytotox inactive and HT1080-NT tox 2%.
